# Screening results deposited in PubChem by The Scripps Research Institute Molecular Screening Center.
# Sampled rows, rich in hits. Any-hit rate of the full collection: about 0.83%.
# SRC1 inh: human NCOA1 inhibition; Q15788; HEK293 GAL4-SRC1 luciferase reporter, luminescence; inhibition, % at 3.6 µM; 360,000 compounds, 0.12% hits;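 active means inhibition above the campaign mean plus 3 SD, with each screening campaign given its own cutoff, cut at about 60% in these data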;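 further: 0% = DMSO treated cells and 100% = gossypol at 36 µM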
# COUP-TFII inh: NR2F2 (human) inhibition, primary screen; HEK293T NGFI-A luciferase reporter, luminescence; AID 686940; P24468; 370,000 compounds, 0.7% hits; inhibition, % at 8.6 µM;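 active means inhibition above a per-plate cutoff, mean inhibition of test wells between control levels plus 3 SD, cut at about 38% in these data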;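 further: cells cotransfected with COUP-TFII expression vector driving the NGFI-A reporter; 0% = median of COUP-TF2 test wells and 100% = reporter-only cells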
# NR5A2 inv ag: inverse agonists of human LRH-1 (NR5A2) | O00482 | HEK293T StAR-luciferase reporter, LRH-1 transfected, 24 h | inhibition, % at 3.6 µM | 360,000 compounds, 0.13% hits | AID 602396;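 active means inhibition above the mean inhibition of all tested compounds plus 3 SD, cut at about 73% in these data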;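 further: 0% = DMSO wells and 100% = reporter-only cells lacking LRH-1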
# Target sequence (O00482 whole entry, looked up): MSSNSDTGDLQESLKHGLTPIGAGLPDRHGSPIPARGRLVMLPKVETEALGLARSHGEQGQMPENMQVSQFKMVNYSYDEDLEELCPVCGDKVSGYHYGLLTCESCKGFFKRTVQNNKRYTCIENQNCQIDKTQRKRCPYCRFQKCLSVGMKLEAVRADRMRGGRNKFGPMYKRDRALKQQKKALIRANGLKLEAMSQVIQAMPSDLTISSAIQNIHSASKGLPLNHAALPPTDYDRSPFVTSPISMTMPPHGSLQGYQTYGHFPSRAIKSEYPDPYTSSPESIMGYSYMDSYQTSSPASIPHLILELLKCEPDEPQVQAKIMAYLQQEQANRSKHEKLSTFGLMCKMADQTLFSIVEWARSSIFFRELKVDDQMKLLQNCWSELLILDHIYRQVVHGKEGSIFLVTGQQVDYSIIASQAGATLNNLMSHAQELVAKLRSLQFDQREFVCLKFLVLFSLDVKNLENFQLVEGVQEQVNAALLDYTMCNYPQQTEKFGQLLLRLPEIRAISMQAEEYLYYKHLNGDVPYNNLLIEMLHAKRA
# NCOA3 inh: inhibitors of human steroid receptor coactivator 3 (SRC3) | Q9Y6Q9 | HEK293 GAL4-SRC3 luciferase reporter, luminescence | AID 588352 | 360,000 compounds, 0.17% hits | inhibition, % at 3.6 µM;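 active means inhibition above a per-campaign cutoff, the mean of all compounds plus 3 SD, cut at about 60% in these data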;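 further: 0% = DMSO-treated cells and 100% = gossypol-treated cells at 36 µM; higher means less SRC3-driven luciferase light from the GAL4 reporter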
# SRC2 inh: human SRC2 (NCOA2) inhibition | HEK293 GAL4-SRC2 luciferase reporter, luminescence | inhibition, % at 9 µM | 370,000 compounds, 0.17% hits | AID 651957;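 active means inhibition above the mean inhibition of all tested compounds plus 3 SD, set per campaign, cut at about 52% in these data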;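 further: 0% = DMSO treated cells and 100% = cells given Gossypol at 36 µM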
# Gal4-VP16 ctr: VP16 inhibition counter-screen for COUP-TFII. shares compounds with COUP-TFII inh. HEK293 Gal4-VP16 luciferase reporter, luminescence. inhibition, % at 8.5 µM. 2,500 compounds, 25% hits. AID 687007; in the data active means inhibition above about 13%
# COUP-TFII conf: COUP-TFII (NR2F2) inhibition, confirmation assay. shares compounds with COUP-TFII inh. HEK293 NGFI-A luciferase reporter, luminescence. inhibition, % at 8.5 µM. 2,500 compounds, 45% hits. AID 687008;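 active means mean inhibition over three repeats above a set limit taken from the earlier primary screen, cut at about 38% in these data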;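 further: 100% = cells given the luciferase reporter alone without the COUP-TF2 vector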
# Starred values were filed as active, the others as inactive; · = no result given.
SMILES,SRC1 inh,COUP-TFII inh,NR5A2 inv ag,NCOA3 inh,SRC2 inh,Gal4-VP16 ctr,COUP-TFII conf
Cc1ccc(S(=O)(=O)N2CCN(c3ncnc4sccc34)CC2)cc1,8,50*,20,15,22,6,37
O=c1c2c(n3nnnc3n1Cc1ccc(Cl)cc1)-c1ccccc1CC21CCCC1,·,15,·,·,2,·,·
COc1ccc(-c2coc3c(C(=O)NCc4ccc(F)c(F)c4)cccc23)c(C)c1,8,47*,19,-22,6,7,28
CC(=O)Nc1cc2nn(-c3ccccc3)nc2cc1Cl,-99,-49,-80,-67,-82,·,·
O=C(NCC1COc2ccccc2O1)c1ccc(NC(=O)c2cccc(F)c2)cc1 (stereo unspecified),·,4,·,·,-4,·,·
Cc1cc(S(=O)(=O)NCc2ccncc2)c(C)cc1Br,11,61*,42,26,20,7,56*
c1ccc(-c2cc(CSc3nc4ccccc4[nH]3)on2)cc1,0,40*,-5,22,-13,-7,14
Cc1ccccc1-n1nc(C)c2cc(C(=O)N3CCOCC3)sc21,-29,3,19,-4,-12,·,·
OC[C@@H]1CN(Cc2ccc(-c3ccccc3)cc2)C[C@H](n2cnc3c(Nc4ccccc4)ncnc32)O1,6,59*,-15,8,32,1,30
COc1ccc(-c2ccc(C(=O)NCc3ccncc3)c3occc23)c(C)c1,-2,69*,58,0,30,-18,56*
CCOC(=O)C1(Cc2ccccc2)CCN(Cc2ccnc3ccccc23)CC1,·,47*,·,·,35,4,39*
O=C(NC1=NC2(C=C3CCCCC3n3c(=O)n(-c4ccccc4)c(=O)n32)CN1CC1CC1)c1ccccc1 (stereo unspecified),·,-6,·,·,5,·,·
COc1ccc(CCC[C@@H](CCC(=O)N(c2ccccc2)c2ccccc2)CCc2ccccc2)cc1,·,1,·,·,5,·,·
Cn1cccc1[C@]1(O)C(=O)Nc2ccc(F)cc21,·,-6,·,·,-1,·,·
S=C(NCc1ccc(Cl)cc1)Nc1ccncc1,5,58*,49,12,21,17*,44*
O=C(COC(=O)c1n[nH]c2ccccc12)Nc1ccc(S(=O)(=O)N2CCCC2)cc1,-3,46*,27,24,16,1,21
Cc1ccccc1C(=O)N1CCC(C(=O)Nc2ccc(C)c(S(=O)(=O)N3CCCCC3)c2)CC1,-1,42*,11,20,16,-6,13
CN(c1ccccc1)S(=O)(=O)c1ccc(Cl)c(C(=O)Nc2ccncc2)c1,17,40*,15,25,36,1,2
CC(C)(C)n1ncc2c(=O)n(CC(=O)c3ccccc3)cnc21,-87,-34,-80,-86,-33,·,·
CC(C)CNS(=O)(=O)/C=C/c1cc2c(cc1CNC(=O)OC(C)(C)C)OCO2,·,12,·,·,-9,·,·
C[C@H]1[C@@H](NC(=O)C2CCCCC2)CC[C@@]23CCCN2C(=O)CCC[C@@H]13,·,-14,·,·,·,·,·
C=CCn1c(SCC(=O)Nc2ccccc2-c2ccccc2)nnc1-c1ccc(Cl)cc1,·,0,·,·,11,·,·
COC(=O)c1ccc(CN2CCc3ccc(NC(=O)c4ccncc4)cc3C2)cc1,-32,48*,9,11,41,6,30
O=C(CSc1nnc(-c2ccco2)n1-c1ccc(Cl)cc1)Nc1cccc2ccccc12,·,16,·,·,33,·,·
CN1C2CCC1/C(=C\c1ccc(F)cc1)C(=O)/C2=C/c1ccc(F)cc1,14,14,7,2,13,·,·
SMILES,SRC1 inh,COUP-TFII inh,NR5A2 inv ag,NCOA3 inh,SRC2 inh,Gal4-VP16 ctr,COUP-TFII conf
O=C(c1ccc2c3c(cccc13)CC2)C1CCCN(Cc2ccncc2)C1 (stereo unspecified),12,53*,15,8,13,19*,30
Cc1ccc(-n2c(-c3ccc(Br)cc3)c[n+]3c2CCc2ccc4cccnc4c2-3)cc1,75*,88*,100*,83*,-16,33*,89*
COC(=O)[C@]12C[C@H](CC(=O)NCC3CCCCC3)C(=O)N(Cc3ccccc3)C1=C[C@H](COCc1ccccc1)O[C@@H]2C,·,0,·,·,-6,·,·
COc1cccc(CNC(=O)[C@H]2CCCN2C(=O)[C@H]2CCCN2C(=O)c2cccc(Cl)c2)c1,·,-1,·,·,18,·,·
CCN1/C(=C\C(=S)Nc2ccccc2)Sc2ccccc21,-17,-6,7,6,-16,·,·
O=C(OC12CCCN(C1)/C(=C/c1ccncc1)C2)c1ccccc1 (stereo unspecified),·,45*,·,·,7,12,36
C=CCN1C(=O)[C@@H](CC(=O)NCCCOC)[C@]2(C(=O)OC)CCCCC=C12,·,14,·,·,2,·,·
CC(=O)N1c2ccc(S(=O)(=O)N3CCCC(C(=O)Nc4ccc(F)cc4)C3)cc2CC1C (stereo unspecified),7,46*,22,10,23,3,22
CCC(C)Nc1nc(-c2ccccn2)nc2ccccc12 (stereo unspecified),19,38*,81*,64*,18,-12,3
CCCC(=O)N1CCC(NS(=O)(=O)c2ccc3c(c2)CCN3C(C)=O)CC1,·,12,·,·,-12,·,·
CC1CC(C)(C)Nc2ccc(OC(=O)c3ccco3)cc21 (stereo unspecified),-5,45*,6,20,58*,18*,36
Cc1ccc(S(=O)(=O)N2CCN(c3ncnc4sccc34)CC2)cc1C,33,43*,27,0,21,-3,24
Oc1cccc2ccc(Nc3ccccn3)nc12,-5,39*,24,39,-8,-2,29
CC(=O)c1cn(CC(=O)Nc2ccc(C)cc2C)c2ccccc12,22,50*,52,33,25,14*,54*
Nc1c(C(=O)N2CCN(CCc3ccccc3)CC2)cnn1-c1ccccc1,·,9,·,·,2,·,·
Cc1cc(C)cc(Oc2ccc(N)cc2)c1,-17,51*,32,5,24,20*,24
CN(C)C(CNC(=O)c1ccc(Cl)c(S(=O)(=O)N2CCCCCC2)c1)c1ccccc1 (stereo unspecified),11,63*,29,19,9,-1,35
